According to PubChem BioAssay (EPA / NIEHS):
Inconclusive results are not listed. The source made the active and inactive calls. The calls were made as follows: active = hit-call score of the fitted dose curve at least 0.9, where 1 is the maximum; inconclusive = response in the unintended direction; inactive = score below 0.9.

molecular target: human Caspase 2 (CASP2), CASP2 (gene 835) (UniProt P42575); assay: NVS_ENZ_hCASP2: NovaScreen (NVS) Enzymatic Assay for human Caspase 2 (CASP2) (AID 2283135)
Experimental: (§1) NVS_ENZ_hCASP2 is a biochemical, single-readout assay that uses extracted gene-proteins from E. coli in a cell-free assay. Measurements were taken 1 hour after chemical dosing in a 96-well plate.NVS_ENZ_hCASP2 is one of one assay component(s) measured or calculated from the NVS_ENZ_hCASP2 assay. It is designed to make measurements of enzyme activity, a form of enzyme reporter, as detected with fluorescence intensity signals by Fluorescence technology.Data from the assay component NVS_ENZ_hCASP2 was analyzed into 1 assay endpoint. This assay endpoint, NVS_ENZ_hCASP2, was analyzed in the positive analysis fitting direction relative to DMSO as the negative control and baseline of activity. Using a type of enzyme reporter, loss-of-signal activity can be used to understand changes in the enzymatic activity as they relate to the gene CASP2. Furthermore, this assay endpoint can be referred to as a primary readout, because this assay has produced multiple assay endpoints where this one serves a enzymatic activity function. To generalize the intended target to other relatable targets, this assay endpoint is annotated to the protease intended target family, where the subfamily is cysteine protease.
(§2) Binding assays used specific radioligands (tritiated, iodinated) with non-radioactive competitive displacement ligands in agonist or antagonist protocols (as indicated) and various reference compounds and inhibitors to titrate specific binding to receptors and transporters. Most enzyme assays (CYPs, kinases, phosphatases, proteases, HDACs) used recombinant protein and specific substrates (fluorescence mostly, some colorimetric and radioactive) and inhibitors, followed by a biochemical separation of substrate and product. All assays for the biochemical HTS were initially run in duplicate at a single concentration (10 uM for CYP450 assays and 25 uM for all others). Assay-chemical combinations meeting a pre-defined threshold (e.g., 30% inhibition and other criteria defined below) were then run in singleton concentration-response format with maximum concentration of 20 uM for CYPs and 50 uM for all others. Each assay was run with positive and negative controls, and concurrent controls on every plate. The follow-up (secondary) screen tested active chemical-pairs in concentration series, as well as a few additional assays not tested in the primary screen, some selected negative inactives, and several cases re-run in the concentration series for confirmatory purposes.

human Caspase 2 (CASP2), CASP2 (gene 835), sequence (P42575 whole entry, looked up): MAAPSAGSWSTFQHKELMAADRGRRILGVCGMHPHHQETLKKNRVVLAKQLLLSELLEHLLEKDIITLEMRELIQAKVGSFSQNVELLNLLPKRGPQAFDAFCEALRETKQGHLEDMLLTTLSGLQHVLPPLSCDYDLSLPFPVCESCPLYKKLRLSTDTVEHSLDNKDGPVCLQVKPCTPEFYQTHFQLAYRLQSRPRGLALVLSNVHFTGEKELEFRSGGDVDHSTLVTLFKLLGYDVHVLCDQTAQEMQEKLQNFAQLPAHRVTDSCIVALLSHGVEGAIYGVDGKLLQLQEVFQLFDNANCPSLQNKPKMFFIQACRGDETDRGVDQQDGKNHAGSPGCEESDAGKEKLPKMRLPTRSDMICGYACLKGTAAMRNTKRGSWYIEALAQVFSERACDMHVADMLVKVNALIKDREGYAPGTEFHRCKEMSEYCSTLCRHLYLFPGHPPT

SMILES	outcome
CC(C)N1C(=O)N(c2ccccc2)CSC1=NC(C)(C)C	inactive
O=C1C2CC=CCC2C(=O)N1SC(Cl)(Cl)Cl (configuration not stated)	inactive
CCNC(=O)NC(=O)C(C#N)=NOC	inactive
CN/C(=N\[N+](=O)[O-])NCc1cnc(Cl)s1	inactive

molecular target: human AKT serine/threonine Kinase 1 (AKT1), AKT1 (gene 207) (UniProt P31749); assay: NVS_ENZ_hAKT1: NovaScreen (NVS) Enzymatic Assay for human AKT serine/threonine Kinase 1 (AKT1) (AID 2283138)
In short: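 Compounds were first tested in duplicate at 25 uM, and those passing a threshold such as 30% inhibition were run in concentration-response to a maximum of 50 uM. Enzyme activity was measured after 1 h by fluorescence following substrate/product mobility-shift separation.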

human AKT serine/threonine Kinase 1 (AKT1), AKT1 (gene 207), sequence (P31749 whole entry, looked up): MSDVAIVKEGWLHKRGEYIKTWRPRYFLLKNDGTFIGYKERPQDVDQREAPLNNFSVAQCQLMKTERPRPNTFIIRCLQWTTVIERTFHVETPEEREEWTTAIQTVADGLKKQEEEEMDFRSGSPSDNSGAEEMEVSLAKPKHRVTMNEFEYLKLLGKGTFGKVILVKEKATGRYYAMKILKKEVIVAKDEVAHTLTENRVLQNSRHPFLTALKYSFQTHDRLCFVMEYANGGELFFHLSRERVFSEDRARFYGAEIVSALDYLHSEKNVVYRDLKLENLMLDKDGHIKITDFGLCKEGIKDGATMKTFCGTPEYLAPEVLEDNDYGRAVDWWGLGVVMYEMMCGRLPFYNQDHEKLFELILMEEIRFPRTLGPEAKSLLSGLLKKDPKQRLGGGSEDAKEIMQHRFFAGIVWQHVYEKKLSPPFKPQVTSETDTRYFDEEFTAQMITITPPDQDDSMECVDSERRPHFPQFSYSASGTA

SMILES	outcome
N#Cc1c(Cl)cccc1Cl	inactive
CCOc1nc(F)cc2nc(S(=O)(=O)Nc3c(Cl)cccc3Cl)nn12	inactive
O=c1n(Cl)c(=O)n(Cl)c(=O)n1Cl	inactive
Nc1c(Cl)c(Cl)nc(C(=O)O)c1Cl	inactive

molecular target: human Beta-secretase (BACE), BACE1 (gene 23621) (UniProt P56817); assay: NVS_ENZ_hBACE: NovaScreen (NVS) Enzymatic Assay for human Beta-secretase (BACE) (AID 2283140);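 also: hits are inhibitors that reduce fluorescent substrate signal versus DMSO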
In short: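 Fluorescence intensity read-out of protease activity defines this endpoint; signal loss relative to DMSO baseline marks inhibition. Recombinant enzyme from SF9 cells, cell-free format, 1 h exposure. Single-concentration duplicate screen (25 uM) precedes concentration-series follow-up.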

human Beta-secretase (BACE), BACE1 (gene 23621), sequence (P56817 whole entry, looked up): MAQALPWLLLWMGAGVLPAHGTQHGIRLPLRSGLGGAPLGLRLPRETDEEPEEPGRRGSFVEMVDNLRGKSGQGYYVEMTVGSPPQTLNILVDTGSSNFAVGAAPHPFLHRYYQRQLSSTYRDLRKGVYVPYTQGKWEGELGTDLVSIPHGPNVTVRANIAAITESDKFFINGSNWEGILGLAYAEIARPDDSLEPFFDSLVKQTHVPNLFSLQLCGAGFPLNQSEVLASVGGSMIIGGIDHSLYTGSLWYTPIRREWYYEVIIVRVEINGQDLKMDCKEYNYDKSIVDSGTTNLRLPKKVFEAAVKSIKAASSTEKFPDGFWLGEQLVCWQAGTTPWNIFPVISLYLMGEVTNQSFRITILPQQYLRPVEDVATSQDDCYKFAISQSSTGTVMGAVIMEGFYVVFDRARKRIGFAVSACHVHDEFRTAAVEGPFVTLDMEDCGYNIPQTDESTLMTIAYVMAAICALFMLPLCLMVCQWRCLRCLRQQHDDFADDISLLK

SMILES	AC50	outcome
CCCCOCN(C(=O)CCl)c1c(CC)cccc1CC	9.39 µM (active)	
COC(=O)c1c(C(F)F)nc(C(F)(F)F)c(C2=NCCS2)c1CC(C)C	8.78 µM (active)	
CC(C)=CC1C(C(=O)OCc2coc(Cc3ccccc3)c2)C1(C)C (configuration not stated)	40.5 µM (active)	
COC(=O)N(C(=O)N1CO[C@@]2(C(=O)OC)Cc3cc(Cl)ccc3C2=N1)c1ccc(OC(F)(F)F)cc1		inactive
CC1(C)C(C(=O)OC(C#N)c2cccc(Oc3ccccc3)c2)C1(C)C (configuration not stated)	2.8 µM (active)	
Cc1c(COC(=O)[C@@H]2[C@H](/C=C(\Cl)C(F)(F)F)C2(C)C)cccc1-c1ccccc1		inactive
CC1(C)C(C=C(Cl)Cl)C1C(=O)OC(C#N)c1cccc(Oc2ccccc2)c1 (configuration not stated)		inactive

molecular target: human AKT serine/threonine Kinase 2 (AKT2), AKT2 (gene 208) (UniProt P31751); assay: NVS_ENZ_hAKT2: NovaScreen (NVS) Enzymatic Assay for human AKT serine/threonine Kinase 2 (AKT2) (AID 2283141)
In short: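 Cell-free fluorescence/electrophoretic mobility shift readout of recombinant human AKT2 activity, 1 h after chemical dosing. Duplicate primary screen at 25 uM, then singleton concentration-response up to 50 uM; loss of signal versus DMSO baseline.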

human AKT serine/threonine Kinase 2 (AKT2), AKT2 (gene 208), sequence (P31751 whole entry, looked up): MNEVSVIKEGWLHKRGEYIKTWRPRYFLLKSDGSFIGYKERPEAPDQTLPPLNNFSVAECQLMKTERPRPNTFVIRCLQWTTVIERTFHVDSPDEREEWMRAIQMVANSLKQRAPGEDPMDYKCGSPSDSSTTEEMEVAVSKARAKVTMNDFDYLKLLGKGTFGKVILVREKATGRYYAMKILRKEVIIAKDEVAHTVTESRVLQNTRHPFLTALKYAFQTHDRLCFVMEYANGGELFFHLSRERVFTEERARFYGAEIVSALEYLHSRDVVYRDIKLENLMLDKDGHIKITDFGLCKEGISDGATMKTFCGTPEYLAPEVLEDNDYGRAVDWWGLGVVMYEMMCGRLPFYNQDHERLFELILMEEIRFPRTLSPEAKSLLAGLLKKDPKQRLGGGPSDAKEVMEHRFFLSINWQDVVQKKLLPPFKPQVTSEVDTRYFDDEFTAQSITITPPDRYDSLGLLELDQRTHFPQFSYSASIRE

SMILES	outcome
CS(=O)(=O)c1cc(C(F)(F)F)ccc1C(=O)c1cnoc1C1CC1	inactive
O=c1n(Cl)c(=O)n(Cl)c(=O)n1Cl	inactive
CCCC(=NOCC)C1=C(O)CC(CC(C)SCC)CC1=O (configuration not stated)	inactive
Nc1c(Cl)c(Cl)nc(C(=O)O)c1Cl	inactive

molecular target: human Caspase 8 (CASP8), CASP8 (gene 841) (UniProt Q14790); assay: NVS_ENZ_hCASP8: NovaScreen (NVS) Enzymatic Assay for human Caspase 8 (CASP8) (AID 2283146)
Experimental: as §1, with “NVS_ENZ_hCASP8” for “NVS_ENZ_hCASP2”, “plate.NVS_ENZ_hCASP8” for “plate.NVS_ENZ_hCASP2”, “NVS_ENZ_hCASP8,” for “NVS_ENZ_hCASP2,”, “CASP8.” for “CASP2.”
Binding assays used specific radioligands (tritiated, iodinated) with non-radioactive competitive displacement ligands in agonist or antagonist protocols (as indicated) and various reference compounds and inhibitors to titrate specific binding to receptors and transporters. Most enzyme assays (CYPs, kinases, phosphatases, proteases, HDACs) used recombinant protein and specific substrates (fluorescence mostly, some colorimetric and radioactive) and inhibitors, followed by a biochemical separation of substrate and product. All assays for the biochemical HTS were initially run in duplicate at a single concentration (10 uM for CYP450 assays and 25 uM for all others). […] Each assay was run with positive and negative controls, and concurrent controls on every plate. […]

human Caspase 8 (CASP8), CASP8 (gene 841), sequence (Q14790 whole entry, looked up): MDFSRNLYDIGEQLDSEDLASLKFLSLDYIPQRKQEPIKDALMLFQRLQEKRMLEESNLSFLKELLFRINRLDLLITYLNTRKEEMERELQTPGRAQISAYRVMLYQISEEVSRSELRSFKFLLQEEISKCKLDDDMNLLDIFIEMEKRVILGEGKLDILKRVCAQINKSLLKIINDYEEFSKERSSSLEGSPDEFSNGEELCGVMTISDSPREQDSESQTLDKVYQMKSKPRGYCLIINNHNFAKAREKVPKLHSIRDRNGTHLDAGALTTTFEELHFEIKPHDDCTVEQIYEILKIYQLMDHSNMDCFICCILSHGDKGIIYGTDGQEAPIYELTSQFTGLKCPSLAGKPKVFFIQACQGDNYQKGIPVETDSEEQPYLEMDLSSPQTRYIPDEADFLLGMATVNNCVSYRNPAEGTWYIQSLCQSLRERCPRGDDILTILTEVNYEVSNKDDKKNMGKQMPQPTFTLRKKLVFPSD

SMILES	outcome
CCSC(=O)N1CCCCCC1	inactive
CCOC(=O)C(C)OC(=O)c1cc(Oc2ccc(C(F)(F)F)cc2Cl)ccc1[N+](=O)[O-] (configuration not stated)	inactive
Nc1c(Cl)c(F)nc(OCC(=O)O)c1Cl	inactive

molecular target: human Casein Kinase 2- alpha 2 beta 2 (CK2a2b2), CSNK2A1 (gene 1457) (UniProt P68400); assay: NVS_ENZ_hCK2a2b2: NovaScreen (NVS) Enzymatic Assay for human Casein Kinase 2- alpha 2 beta 2 (CK2a2b2) (AID 2283147)
Experimental: NVS_ENZ_hCK2a2b2 is a biochemical, single-readout assay that uses extracted gene-proteins in a cell-free assay. Measurements were taken 1 hour after chemical dosing in a 384-well plate.NVS_ENZ_hCK2a2b2 is one of one assay component(s) measured or calculated from the NVS_ENZ_hCK2a2b2 assay. It is designed to make measurements of enzyme activity, a form of enzyme reporter, as detected with fluorescence intensity signals by Fluorescence and electrophoretic mobility shift technology.Data from the assay component NVS_ENZ_hCK2a2b2 was analyzed into 1 assay endpoint. This assay endpoint, NVS_ENZ_hCK2a2b2, was analyzed in the positive analysis fitting direction relative to DMSO as the negative control and baseline of activity. Using a type of enzyme reporter, loss-of-signal activity can be used to understand changes in the enzymatic activity as they relate to the gene CSNK2A1. Furthermore, this assay endpoint can be referred to as a primary readout, because this assay has produced multiple assay endpoints where this one serves a enzymatic activity function. To generalize the intended target to other relatable targets, this assay endpoint is annotated to the kinase intended target family, where the subfamily is serine/threonine kinase.
Binding assays used specific radioligands (tritiated, iodinated) with non-radioactive competitive displacement ligands in agonist or antagonist protocols (as indicated) and various reference compounds and inhibitors to titrate specific binding to receptors and transporters. Most enzyme assays (CYPs, kinases, phosphatases, proteases, HDACs) used recombinant protein and specific substrates (fluorescence mostly, some colorimetric and radioactive) and inhibitors, followed by a biochemical separation of substrate and product. All assays for the biochemical HTS were initially run in duplicate at a single concentration (10 uM for CYP450 assays and 25 uM for all others). […]

human Casein Kinase 2- alpha 2 beta 2 (CK2a2b2), CSNK2A1 (gene 1457), sequence (P68400 whole entry, looked up): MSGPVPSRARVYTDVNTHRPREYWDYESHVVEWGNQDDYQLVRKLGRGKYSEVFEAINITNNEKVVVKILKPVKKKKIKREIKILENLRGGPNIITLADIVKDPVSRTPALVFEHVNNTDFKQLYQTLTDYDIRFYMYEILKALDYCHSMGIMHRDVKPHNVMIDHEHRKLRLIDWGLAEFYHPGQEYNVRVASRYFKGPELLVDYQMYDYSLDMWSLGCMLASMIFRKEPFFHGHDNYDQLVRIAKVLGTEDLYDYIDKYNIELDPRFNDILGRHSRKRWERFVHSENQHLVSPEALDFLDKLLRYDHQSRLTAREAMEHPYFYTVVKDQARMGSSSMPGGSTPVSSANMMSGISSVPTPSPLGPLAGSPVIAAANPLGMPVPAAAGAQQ

SMILES	AC50
CS(=O)(=O)c1ccc(C(=O)C2C(=O)CCCC2=O)c([N+](=O)[O-])c1	8.29 µM (active)
Clc1nc(Cl)nc(Nc2ccccc2Cl)n1	15.8 µM (active)
Nc1c(Cl)c(F)nc(OCC(=O)O)c1Cl	18.8 µM (active)

molecular target: human Dual Specificity Protein Phosphatase 3 (DUSP3), DUSP3 (gene 1845) (UniProt P51452); assay: NVS_ENZ_hDUSP3: NovaScreen (NVS) Enzymatic Assay for human Dual Specificity Protein Phosphatase 3 (DUSP3) (AID 2283152);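 also: phosphatase activity of recombinant human DUSP3 on a fluorogenic substrate without cells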
In short: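 Cell-free fluorescence-intensity enzyme activity assay with recombinant protein and substrate; loss of signal fitted relative to DMSO baseline. Primary screen in duplicate at 25 uM, actives then run in concentration series; measured 0 h after dosing.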

human Dual Specificity Protein Phosphatase 3 (DUSP3), DUSP3 (gene 1845), sequence (P51452 whole entry, looked up): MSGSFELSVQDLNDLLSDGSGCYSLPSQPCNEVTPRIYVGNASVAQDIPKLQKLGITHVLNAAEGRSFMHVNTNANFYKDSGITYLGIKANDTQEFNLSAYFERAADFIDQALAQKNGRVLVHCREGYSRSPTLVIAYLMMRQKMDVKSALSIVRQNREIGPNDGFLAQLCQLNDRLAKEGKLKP

SMILES	AC50	outcome
CC(C)N1C(=O)N(c2ccccc2)CSC1=NC(C)(C)C	2.96 µM (active)	
CCOC(=O)C(C)OC(=O)c1cc(Oc2ccc(C(F)(F)F)cc2Cl)ccc1[N+](=O)[O-] (configuration not stated)		inactive
COC(=O)N(C(=O)N1CO[C@@]2(C(=O)OC)Cc3cc(Cl)ccc3C2=N1)c1ccc(OC(F)(F)F)cc1		inactive
CCCC(=NOCC)C1=C(O)CC(CC(C)SCC)CC1=O (configuration not stated)		inactive
CC1(C)C(C=C(Cl)Cl)C1C(=O)OC(C#N)c1cccc(Oc2ccccc2)c1 (configuration not stated)	3.06 µM (active)	

molecular target: human Elastase, ELANE (gene 1991) (UniProt P08246); assay: NVS_ENZ_hElastase: NovaScreen (NVS) Enzymatic Assay for human Elastase (AID 2283153)
In short: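 Concentration-response to 50 uM max, run singly for chemicals passing a threshold (e.g., 30% inhibition) in a duplicate 25 uM single-point screen. Neutrophil-derived human elastase, absorbance read-out of enzyme activity at 1.5 h; DMSO baseline.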

human Elastase, ELANE (gene 1991), sequence (P08246 whole entry, looked up): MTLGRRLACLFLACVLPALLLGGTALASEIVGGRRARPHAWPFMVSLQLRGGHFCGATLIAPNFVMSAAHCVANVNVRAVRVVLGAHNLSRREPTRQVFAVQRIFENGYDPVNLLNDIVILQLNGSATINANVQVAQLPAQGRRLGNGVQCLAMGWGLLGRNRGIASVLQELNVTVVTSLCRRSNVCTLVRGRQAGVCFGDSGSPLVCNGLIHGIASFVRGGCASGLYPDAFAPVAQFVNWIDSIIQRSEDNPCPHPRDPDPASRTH

SMILES	AC50	outcome
CC(C)=CC1C(C(=O)OCc2coc(Cc3ccccc3)c2)C1(C)C (configuration not stated)	33.6 µM (active)	
O=c1n(Cl)c(=O)n(Cl)c(=O)n1Cl		inactive
CCOC(=O)C(C)OC(=O)c1cc(Oc2ccc(C(F)(F)F)cc2Cl)ccc1[N+](=O)[O-] (configuration not stated)		inactive
CCOc1cc(C(C)(C)C)ccc1C1COC(c2c(F)cccc2F)=N1 (configuration not stated)	40.9 µM (active)	
CCOP(=O)(OCC)Oc1nc(Cl)c(Cl)cc1Cl	14.4 µM (active)	
CCOP(=S)(OCC)Oc1nc(Cl)n(C(C)C)n1		inactive
CC1(C)C(C(=O)OC(C#N)c2cccc(Oc3ccccc3)c2)C1(C)C (configuration not stated)		inactive
OC(c1ccc(Cl)cc1)(c1ccc(Cl)cc1)C(Cl)(Cl)Cl		inactive
Cc1c(COC(=O)[C@@H]2[C@H](/C=C(\Cl)C(F)(F)F)C2(C)C)cccc1-c1ccccc1		inactive

molecular target: human Esterase Plasma (ES), BCHE (gene 590) (UniProt P06276); assay: NVS_ENZ_hES: NovaScreen (NVS) Enzymatic Assay for human Esterase Plasma (ES) (AID 2283157)
Experimental: NVS_ENZ_hES is a biochemical, single-readout assay that uses extracted gene-proteins from Human plasma in a cell-free assay. Measurements were taken 0.25 hour after chemical dosing in a 96-well plate.NVS_ENZ_hES is one of one assay component(s) measured or calculated from the NVS_ENZ_hES assay. It is designed to make measurements of enzyme activity, a form of enzyme reporter, as detected with absorbance signals by Colorimetric technology.Data from the assay component NVS_ENZ_hES was analyzed into 1 assay endpoint. This assay endpoint, NVS_ENZ_hES, was analyzed in the positive analysis fitting direction relative to DMSO as the negative control and baseline of activity. Using a type of enzyme reporter, loss-of-signal activity can be used to understand changes in the enzymatic activity as they relate to the gene BCHE. Furthermore, this assay endpoint can be referred to as a primary readout, because this assay has produced multiple assay endpoints where this one serves a enzymatic activity function. To generalize the intended target to other relatable targets, this assay endpoint is annotated to the esterase intended target family, where the subfamily is pseudocholinesterase.
as §2

human Esterase Plasma (ES), BCHE (gene 590), sequence (P06276 whole entry, looked up): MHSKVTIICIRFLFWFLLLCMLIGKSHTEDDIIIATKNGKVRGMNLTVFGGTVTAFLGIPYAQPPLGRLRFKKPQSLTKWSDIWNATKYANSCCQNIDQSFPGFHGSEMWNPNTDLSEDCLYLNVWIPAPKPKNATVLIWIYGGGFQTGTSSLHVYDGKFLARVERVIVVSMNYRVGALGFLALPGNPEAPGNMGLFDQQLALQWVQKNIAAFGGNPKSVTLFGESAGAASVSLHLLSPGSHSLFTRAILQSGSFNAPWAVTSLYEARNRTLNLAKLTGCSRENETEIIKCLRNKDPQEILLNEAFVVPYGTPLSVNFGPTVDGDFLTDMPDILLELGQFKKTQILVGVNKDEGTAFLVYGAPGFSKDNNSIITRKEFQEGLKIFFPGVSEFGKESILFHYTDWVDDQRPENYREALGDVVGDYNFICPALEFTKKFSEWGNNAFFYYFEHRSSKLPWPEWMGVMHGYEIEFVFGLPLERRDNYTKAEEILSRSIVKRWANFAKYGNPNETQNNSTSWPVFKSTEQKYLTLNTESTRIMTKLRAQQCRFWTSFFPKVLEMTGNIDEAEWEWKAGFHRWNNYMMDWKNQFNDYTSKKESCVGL

SMILES	AC50	outcome
Cn1c(-c2ccccc2)cc(-c2ccccc2)[n+]1C	4.69 µM (active)	
O=C(O)c1c(Cl)ccc2cc(Cl)cnc12	8.48 µM (active)	
COP(=O)(OC)O/C(C)=C/C(=O)N(C)C	17.4 µM (active)	
Cc1nc(N(C)C)nc(OC(=O)N(C)C)c1C	16.9 µM (active)	
CC1(C)CCC(=Cc2ccc(Cl)cc2)C1(O)Cn1cncn1 (configuration not stated)		inactive
CCOP(=O)(OCC)Oc1nc(Cl)c(Cl)cc1Cl	0.00463 µM (active)	
CCOP(=S)(OCC)Oc1nc(Cl)n(C(C)C)n1	4.75 µM (active)	
CCN(CC)C(=O)C(C)Oc1cccc2ccccc12 (configuration not stated)	16.7 µM (active)	
